Data taken from PubChem BioAssay (NCATS).
Results filed as inconclusive are left out. Values without a mark were called inactive. Active and inactive are the calls of the source. The call rests on the fitted dose curve; in most records, active means well fitted inhibition curve with a large enough effect; inconclusive means small, poorly fitted or top-dose-only effect; inactive means flat fitted curve, though single readings scatter.

target: Dual specificity protein kinase CLK4 (Homo sapiens) (UniProt Q9HAZ1); test: qHTS Assay for Inhibitors of CDC-like Kinase 4 (ADP-FP Assay) (AID 1795); conditions: Transcreener ADP fluorescence polarization; series mostly up to 50 µM; activity change, negative = inhibition: at the top concentration; further: nearly all actives have a fitted effect of over 60% in size;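 on activity change, negative = inhibition: recombinant human CLK4 phosphorylating RS repeat peptide at 1 µM ATP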
Experimental: NIH Molecular Libraries Probe Production Centers Network [MLPCN] NIH Chemical Genomics Center [NCGC] MLPCN Grant: 1R03MH084827-01 Assay Submitter (PI): Tom Misteli NCGC Assay Overview: Clk4 (Invitrogen cat # PV3839) was assayed using ATP and the RS repeat peptide (AnaSpec cat # 61722) as substrates using Transcreener (trade mark), a competitive fluorescence polarization (FP) assay. For the present assay, we used the Orange TranscreenerTM ADP2 (BellBrooks Labs, Madison, Wis) detection system to monitor ADP production in the kinase reaction. […] This allows the ADP tracer to freely rotate leading to a decrease in the observed FP value. The amount of ADP produced can then be calculated using a calibration curve. The positive control for the assay was TG003 (Sigma-Aldrich, cat # 300801-52-9) which is a Clk4 inhibitor [2].
NCGC Assay Protocol Summary: Two uL/well of substrate-buffer solution (100 uM RS peptide, 1 uM ATP, 25 mM Tris pH7.5, 10 mM MgCl2, 0.5 mM EGTA, 2.5 mM DTT, 0.01% Triton X-100 final concentration) was dispensed into 1,536-well assay plates (Greiner, solid black medium-binding plates) with Aurora Discovery BioRAPTR Flying Reagent Dispenser (FRD; Beckton-Dickenson). Using a Kalypsys pin tool equipped with a 1,536-pin tool, 23 nL of compound solution was transferred to the assay plate. Two uL/well Clk4-buffer solution (6.25 nM Clk4, 25 mM Tris pH 7.5, 10 mM MgCl2, 0.5 mM EGTA, 2.5 mM DTT, 0.01% Triton X-100, final concentration) was then added using the FRD yielding a total kinase reaction volume of 4 uL/ well. Then 4 uL/well of detection mixture (4 nM orange fluorescent tracer, 1 ug/mL ADP antibody, final concentration) was then added after an hour and the polarization signal was measured using the EnVision plate reader (PerkinElmer, Waltham, MA) after 30 min of room temperature incubation using the following filters and program settings: BODIPY TMR FP dual Enh mirror (barcode 682); BODIPY-TMR 531 (barcode 105) excitation; BODIPY-TMR FP P/S polarized 595 nm filters (barcodes 210 and 211, respectively); 100% light; 150 flashes; 1.35 G-factor; Detector gains were 685 for the 1st detector; 630 for the 2nd detector.
On the % scale 0 is the no-effect control and ±100 the full control effect; potency means the concentration at half of the fitted maximal effect.

Dual specificity protein kinase CLK4 (Homo sapiens), sequence (Q9HAZ1 whole entry, looked up): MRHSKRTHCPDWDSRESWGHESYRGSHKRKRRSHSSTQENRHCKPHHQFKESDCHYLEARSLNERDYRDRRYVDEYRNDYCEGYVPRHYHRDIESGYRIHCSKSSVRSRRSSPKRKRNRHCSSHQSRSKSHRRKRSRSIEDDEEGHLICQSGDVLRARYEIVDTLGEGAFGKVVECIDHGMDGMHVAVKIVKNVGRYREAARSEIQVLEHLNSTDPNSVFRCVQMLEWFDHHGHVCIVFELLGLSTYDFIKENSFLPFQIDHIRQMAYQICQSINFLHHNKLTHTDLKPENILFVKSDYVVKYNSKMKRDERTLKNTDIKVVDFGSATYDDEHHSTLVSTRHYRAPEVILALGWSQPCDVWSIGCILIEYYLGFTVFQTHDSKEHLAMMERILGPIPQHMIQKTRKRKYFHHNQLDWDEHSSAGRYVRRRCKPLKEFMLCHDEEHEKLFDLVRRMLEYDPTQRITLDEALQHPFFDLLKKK

Row | SMILES | Potency | activity change, negative = inhibition
1 | CC(=O)NCCNc1ncnc2ccc(-c3c(C)noc3C)cc12 | 7.08 µM (active) | 
2 | Cc1nc2cnc(N3CCNCC3)nc2n(Cc2cccs2)c1=O |  | 2.3%
3 | COCCNc1ncncc1-c1ccccc1OC |  | 11.3%
4 | COc1cccc(Cn2c(=O)cnc3cnc(Oc4ccccc4)nc32)c1 |  | -9.57%
5 | CN1CCN(c2ncncc2-c2ccc(C(=O)N(C)C)cc2)CC1 |  | 8.65%
6 | CN(C)c1ncc2ncc(=O)n(C3CC3)c2n1 |  | -25.2%
7 | O=c1cnc2cnc(Nc3ccccc3)nc2n1C1CC1 | 1.58 µM (active) | 
8 | CN(C)c1ncc2nc(-c3ccc(F)cc3)c(=O)n(C)c2n1 |  | 0.766%
9 | CCNc1ncc2nc(-c3ccc(OC)cc3)c(=O)n(C[C@H]3CCCO3)c2n1 |  | 7.1%
10 | COCCn1c(=O)c(-c2ccc(Cl)cc2)nc2cnc(Nc3ccccc3)nc21 |  | 9.57%
11 | c1cncc(CNc2ccnc(-c3ccc4c(c3)OCO4)n2)c1 | 0.0447 µM (active) | 
12 | CCNc1ncc2ncc(=O)n(Cc3cccs3)c2n1 | 5.01 µM (active) | 
13 | CN1CCN(c2ncc3nc(-c4cccc(C#N)c4)c(=O)n(Cc4ccc(F)cc4)c3n2)CC1 |  | 8.05%
14 | CCNc1ncc2ncc(=O)n(C3CC3)c2n1 | 12.6 µM (active) | 
15 | O=c1cnc2cnc(N3CCOCC3)nc2n1C1CC1 |  | -5.28%
16 | COCCNc1cc(-c2c(C)noc2C)ncn1 |  | -13.5%
17 | CS(=O)(=O)Nc1cccc(-c2ccc3ncnc(N4CCNCC4)c3c2)c1 | 5.01 µM (active) | 
18 | CC(=O)NCCNc1cc(-c2ccccc2C)ncn1 |  | -22.6%
19 | COc1ccc(-n2c(=O)c(-c3cn(C)c4ccccc34)nc3cnc(N4CCOCC4)nc32)cc1 |  | 5.74%
20 | COc1cccc(Nc2ncc3nc(-c4ccc(Cl)cc4)c(=O)n(C4CC4)c3n2)c1 |  | 6.51%

Row | SMILES | Potency | activity change, negative = inhibition
21 | Cn1c(=O)c(-c2cccs2)nc2cnc(N3CCNCC3)nc21 |  | 4.07%
22 | COc1ncc2nc(-c3cc(F)cc(F)c3)c(=O)n(C)c2n1 |  | 6.74%
23 | COc1cccc(Cn2c(=O)c(-c3ccc(F)cc3)nc3cnc(N(C)C)nc32)c1 |  | 5.36%
24 | CN(C)C(=O)c1ccc(-c2cncnc2NC2CCNCC2)cc1 |  | 4.44%
25 | COc1ccccc1-c1ccc2ncnc(NC3CCNCC3)c2c1 |  | -3.37%
26 | COc1ccc(CNc2ncnc3ccc(-c4cccc(C#N)c4)cc23)c(OC)c1 |  | -4.59%
27 | N#Cc1cccc(-c2nc3cnc(Oc4cccc(Cl)c4)nc3n(C3CC3)c2=O)c1 |  | 7.73%
28 | CCNc1ncc2nc(-c3cc(F)cc(F)c3)c(=O)n(C)c2n1 |  | -1.15%
29 | COCCNc1ncnc2ccc(-c3ccoc3)cc12 | 0.224 µM (active) | 
30 | CCNc1ncc2nc(-c3cn(C)c4ccccc34)c(=O)n(-c3ccccc3)c2n1 |  | 2.95%
31 | COc1ccc(-c2nc3cnc(N4CCNCC4)nc3n(Cc3cccs3)c2=O)cc1 |  | -1.99%
32 | Cc1noc(C)c1-c1cc(N2CCNCC2)ncn1 |  | 3.27%
33 | COc1cccc(-c2nc(NCc3ccccc3)c3ccccc3n2)c1 | 2.24 µM (active) | 
34 | Cc1ccccc1-c1cncnc1NCc1cccs1 |  | 0.383%
35 | COc1cccc(-c2cncnc2NC2CCNCC2)c1 |  | 1.76%
36 | Cc1ccccc1-c1cc(NCc2ccccc2)ncn1 |  | -8.77%
37 | CCNc1ncc2nc(-c3cccs3)c(=O)n(C)c2n1 |  | 2.53%
38 | CCNc1ncc2nc(C)c(=O)n(C3CC3)c2n1 |  | -24.1%
39 | Clc1ccccc1-c1cncnc1NCc1cccs1 |  | -0.877%
40 | COc1ccc(-c2nc3cnc(Nc4cccc(OC)c4)nc3n(C3CC3)c2=O)cc1 |  | 6.28%
